# PubChem BioAssay
# Values without a mark were called inactive. Where a call stands in place of a potency, no number is given. For some assays here: Potency and affinity values are given separately. The source made the active and inactive calls. Unless noted, how the calls were made is not given here.
# What was measured:
# [1] = antimalarial activity against Dd2 strain (AID 2302;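 active means growth inhibition above 50% at the single 2 µM test dose, taken to imply half-maximal potency below 2 µM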); settings: P. falciparum Dd2 in RBCs, LDH growth readout, 72 h; at 2 µM; active compounds read high
# [2] = human hepatoma cell viability loss – ATP luminescence, cytotoxicity control for P. falciparum antimalarial project, primary screen (AID 2303;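 active means inhibition above 50%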); settings: HepG2 viability, 24-48 h, at 10 µM, active compounds read high
# [3] = target: L-lactate dehydrogenase (Plasmodium falciparum (isolate CDC / Honduras)) (UniProt Q27743); assay: PfLDH activity inhibition – cell lysate, 3D7 strain, counter-screen for P. falciparum growth inhibition project (AID 2304); settings: P. falciparum 3D7 crude extract, LDH APAD/NBT absorbance; at 2 µM; active compounds read high
# Sequence of L-lactate dehydrogenase (Plasmodium falciparum (isolate CDC / Honduras)) (Q27743 whole entry, looked up): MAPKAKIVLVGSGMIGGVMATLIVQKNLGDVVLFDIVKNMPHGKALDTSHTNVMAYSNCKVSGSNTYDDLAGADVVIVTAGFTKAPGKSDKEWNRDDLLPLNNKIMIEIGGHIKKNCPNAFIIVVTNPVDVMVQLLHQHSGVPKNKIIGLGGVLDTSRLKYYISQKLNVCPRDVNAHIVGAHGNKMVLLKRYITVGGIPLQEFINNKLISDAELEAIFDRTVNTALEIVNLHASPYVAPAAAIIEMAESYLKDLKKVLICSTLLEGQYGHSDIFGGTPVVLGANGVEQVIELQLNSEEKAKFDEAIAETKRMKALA
# [4] = inhibition of 3D7 malaria parasite growth – strain 3D7 (AID 2306); settings: P. falciparum 3D7 erythrocytic growth, LDH absorbance, 72 h; at 2 µM; active compounds read high
# [5] = target: Calcium-dependent protein kinase 1 (Plasmodium falciparum (isolate 3D7)) (UniProt P62344); assay: PfCDPK1 kinase inhibitors, biochemical, TCAMS library (AID 1159585; cut-off not given, nearly all actives have IC50 up to about 0.98 µM;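 further: inhibitors leave more ATP so luminescence rises with inhibition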); settings: recombinant PfCDPK1, Kinase-Glo ATP depletion luminescence
# Sequence of Calcium-dependent protein kinase 1 (Plasmodium falciparum (isolate 3D7)) (P62344 whole entry, looked up): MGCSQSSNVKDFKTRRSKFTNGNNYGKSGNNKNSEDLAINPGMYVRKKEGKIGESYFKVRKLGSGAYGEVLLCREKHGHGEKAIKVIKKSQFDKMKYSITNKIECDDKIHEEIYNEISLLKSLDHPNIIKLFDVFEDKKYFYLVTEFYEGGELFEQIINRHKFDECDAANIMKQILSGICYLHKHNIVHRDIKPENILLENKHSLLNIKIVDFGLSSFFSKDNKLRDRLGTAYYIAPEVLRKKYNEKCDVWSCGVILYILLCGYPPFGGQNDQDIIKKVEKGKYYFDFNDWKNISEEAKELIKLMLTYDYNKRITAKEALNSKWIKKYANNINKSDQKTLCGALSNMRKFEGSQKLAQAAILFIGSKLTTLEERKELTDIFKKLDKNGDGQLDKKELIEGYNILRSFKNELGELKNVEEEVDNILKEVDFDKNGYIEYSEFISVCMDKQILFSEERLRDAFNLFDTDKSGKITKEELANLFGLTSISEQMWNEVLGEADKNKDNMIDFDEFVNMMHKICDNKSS
# [6] = target: Plasmodium falciparum protein kinase 6 (PK6, PF3D7_1337100) (UniProt Q8IDW1); assay: PfPK6 kinase inhibitors, biochemical, TCAMS library (AID 1159586); settings: recombinant PfPK6, Kinase-Glo ATP depletion luminescence
# Sequence of Plasmodium falciparum protein kinase 6 (PK6, PF3D7_1337100) (Q8IDW1 1-305): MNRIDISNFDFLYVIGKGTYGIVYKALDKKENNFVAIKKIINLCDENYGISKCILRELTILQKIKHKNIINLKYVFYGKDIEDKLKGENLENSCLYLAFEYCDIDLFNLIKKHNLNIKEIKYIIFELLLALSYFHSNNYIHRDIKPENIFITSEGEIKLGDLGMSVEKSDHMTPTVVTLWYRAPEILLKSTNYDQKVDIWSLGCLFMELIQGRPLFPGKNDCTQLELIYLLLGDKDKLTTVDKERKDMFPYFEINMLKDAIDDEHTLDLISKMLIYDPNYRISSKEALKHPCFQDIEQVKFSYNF
# [7] = target: Protein kinase 7 (PK7), Plasmodium falciparum 3D7 (PF3D7_0213400) (UniProt Q7YTF7); assay: inhibition of Plasmodium PK7 catalytic activity – biochemical, TCAMS antimalarial set, Kinase-Glo luminescence (AID 1159587); settings: recombinant PfPK7, Kinase-Glo ATP depletion luminescence
# Sequence of Protein kinase 7 (PK7), Plasmodium falciparum 3D7 (PF3D7_0213400) (Q7YTF7 1-343): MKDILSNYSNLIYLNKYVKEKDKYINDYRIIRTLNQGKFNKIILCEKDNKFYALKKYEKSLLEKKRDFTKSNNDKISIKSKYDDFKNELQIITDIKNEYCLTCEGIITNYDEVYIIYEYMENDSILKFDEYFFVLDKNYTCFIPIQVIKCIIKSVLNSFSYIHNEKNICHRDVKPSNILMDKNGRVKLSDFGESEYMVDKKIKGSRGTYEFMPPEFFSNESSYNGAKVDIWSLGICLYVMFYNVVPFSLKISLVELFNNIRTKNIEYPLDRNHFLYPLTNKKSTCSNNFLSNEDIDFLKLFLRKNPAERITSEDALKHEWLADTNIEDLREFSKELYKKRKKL
# [8] = target: Calcium-dependent protein kinase 4 (Plasmodium falciparum (isolate 3D7)) (UniProt Q8IBS5); assay: PfCDPK4 kinase inhibitors, biochemical, TCAMS library (AID 1159588; cut-off not given, nearly all actives have IC50 up to about 0.91 µM); settings: recombinant PfCDPK4, Kinase-Glo ATP depletion luminescence
# Sequence of Calcium-dependent protein kinase 4 (Plasmodium falciparum (isolate 3D7)) (Q8IBS5 whole entry, looked up): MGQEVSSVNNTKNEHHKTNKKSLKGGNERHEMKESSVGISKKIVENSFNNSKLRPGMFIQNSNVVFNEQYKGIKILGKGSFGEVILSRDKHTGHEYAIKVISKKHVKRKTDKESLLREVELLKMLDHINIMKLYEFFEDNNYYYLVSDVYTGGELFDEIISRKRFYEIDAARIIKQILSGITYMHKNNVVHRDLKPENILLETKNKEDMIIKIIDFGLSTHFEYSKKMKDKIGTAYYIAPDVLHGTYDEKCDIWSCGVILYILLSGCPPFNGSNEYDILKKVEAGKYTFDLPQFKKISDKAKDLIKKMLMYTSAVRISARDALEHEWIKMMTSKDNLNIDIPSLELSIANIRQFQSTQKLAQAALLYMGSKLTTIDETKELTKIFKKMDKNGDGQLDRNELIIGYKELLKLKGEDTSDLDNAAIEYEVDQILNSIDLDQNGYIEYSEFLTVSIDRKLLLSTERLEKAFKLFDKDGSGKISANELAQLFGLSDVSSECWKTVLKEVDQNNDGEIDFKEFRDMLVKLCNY
Compound,growth inhibition [1],inhibition [2],inhibition [3] [%],growth inhibition [4],outcome [5],outcome [6],outcome [7],outcome [8]
O=C(NCCc1ccccc1)N(Cc1ccc(-c2cccc(CN3CCNCC3)c2)cc1)C1CCN(Cc2ccccc2)CC1,29%,27%,-1,90% (active),inactive,inactive,inactive,inactive
CC(Cc1ccc(CN(CC(N)=O)Cc2ccc(CC(C)NCCc3cccc(Cl)c3)cc2)cc1)NCCc1cccc(Cl)c1 (stereo not given),68% (active),26%,2,95% (active),inactive,inactive,inactive,inactive
O=C(NCCCN1CCC(N2CCCCC2)CC1)c1ccc(N2CCOc3ccccc32)s1,12%,37%,4,101% (active),inactive,inactive,inactive,inactive
CCOc1ccc2nc(C)cc(NN=Cc3cccc(F)c3)c2c1,23%,-3%,0,100% (active),inactive,inactive,inactive,inactive
COc1ccc(C(=O)NC2CCN(c3ccnc4cc(Cl)ccc34)C2)cc1 (stereo not given),100% (active),31%,2,100% (active),inactive,inactive,inactive,inactive
CCOC(=O)c1ccc(NC(=O)N[C@@H](Cc2ccccc2)C(=O)NC2CCN(Cc3ccc(OCCCN(C)C)cc3)C2)cc1 (stereo not given in full),8%,5%,0,91% (active),inactive,inactive,inactive,inactive
COc1ccc2nc(Nc3nc4ccncc4[nH]3)sc2c1,26%,8%,0,88% (active),inactive,inactive,inactive,inactive
CCN(CCCN1CCCCC1)c1cc(C)nc(Nc2cc(Br)ccc2C)n1,39%,32%,-7,98% (active),inactive,inactive,inactive,inactive
O=S(=O)(c1ccc(OCc2ccc(Cl)cc2)cc1)c1cc2c(cc1OCc1ccccc1)CCN(CC1CC1)CC2,-2%,19%,-3,82% (active),inactive,inactive,inactive,inactive
Cc1cccc2[nH]c(-c3cccc(-c4cccc(NC(=O)Nc5ccc(F)c(F)c5F)c4)c3)nc12,99% (active),32%,4,100% (active),inactive,inactive,inactive,inactive
COc1cccc(NC(=O)c2ccc(NCCCN3CCC(C)CC3)c([N+](=O)[O-])c2)c1,46%,9%,-6,100% (active),inactive,inactive,inactive,inactive
CN(C)c1ccc(CN2CCCCC(NC(=O)c3cc(-c4ccccc4F)cs3)C2)cc1 (stereo not given),28%,13%,5,100% (active),inactive,inactive,inactive,inactive
CNC(=O)C(NC(=O)c1ccccc1C(=O)OC)c1ccccc1 (stereo not given),2%,4%,3,96% (active),inactive,inactive,inactive,inactive
Cc1ccc(Nc2nc(N)c3ccccc3n2)cc1,12%,9%,8,94% (active),inactive,inactive,inactive,inactive
COC(=O)c1ccc2nc(-c3cc(OC)c(O)c(C(=O)NC4CCN(Cc5ccccc5)CC4)c3)[nH]c2c1,-2%,8%,0,85% (active),inactive,inactive,inactive,inactive
CCOc1ncccc1CN1CCC(N2CCc3cc(NC(=O)c4ccco4)ccc32)C1 (stereo not given),94% (active),3%,1,90% (active),inactive,inactive,inactive,inactive
COc1cccc2cc(C(=O)N[C@@H](CC(C)C)C(=O)N[C@H](/C=N/NC(=O)N3CCN(C)CC3)CCc3ccccc3)oc12,73% (active),1%,4,85% (active),inactive,inactive,inactive,inactive
CN1CCN(c2ncnc3ccc(NC(=O)Nc4ccc(Cl)c(Cl)c4)cc23)CC1,89% (active),7%,-2,100% (active),inactive,inactive,inactive,inactive
CCCCCCCN1CC[C@H](NC(=O)Nc2ccnc3ccc(OC)cc23)[C@H](C(=O)OCC)C1,73% (active),11%,7,101% (active),inactive,inactive,inactive,inactive
O=C(NCCCN1CCC(Cc2ccccc2)CC1)c1cc2c(Cl)nc3ccccc3c2s1,40%,22%,-3,98% (active),inactive,inactive,inactive,inactive

Compound,growth inhibition [1],inhibition [2],inhibition [3] [%],growth inhibition [4],outcome [5],outcome [6],outcome [7],outcome [8]
Cc1ccc(N2CCN(C(=O)c3cccc(-c4cncc5nc(-c6ccco6)n(C)c45)c3)CC2)nc1,91% (active),-13%,-1,94% (active),inactive,inactive,inactive,inactive
CC(C)(C)COC(=O)c1ccc(NC(=O)N[C@@H](Cc2ccc(O)cc2)C(=O)NC2CCN(Cc3ccc(O)cc3)C2)cc1 (stereo not given in full),21%,3%,-1,94% (active),inactive,inactive,inactive,inactive
Cc1cc(Nc2ccncc2)n2nc(C)c(-c3ccc(Cl)cc3)c2n1,99% (active),-9%,2,101% (active),inactive,inactive,inactive,inactive
COc1cc2c(cc1N1C[C@@H](C)N[C@@H](C)C1)N(C(=O)c1ccc(-c3ccc(-c4ncc[nH]4)cc3C)cc1)CC2,58% (active),7%,-2,98% (active),inactive,inactive,inactive,inactive
O=C(c1cc(-c2cccs2)[nH]n1)N1CCN(S(=O)(=O)c2ccc(Cl)s2)CC1,80% (active),20%,1,84% (active),inactive,inactive,inactive,inactive
Cc1cc(-c2nc3ccc(C(=O)NCc4ccccc4)cc3n2C2CCN(C(=O)c3ccc(-c4ccccc4)cc3)CC2)ccn1,97% (active),36%,1,95% (active),inactive,inactive,inactive,inactive
COc1ccc2ncc(F)c([C@H](O)CN3CCC(NCc4ccc5c(c4)OCCO5)CC3)c2c1,99% (active),1%,-5,102% (active),inactive,inactive,inactive,inactive
Fc1ccc2nc(-c3cccc(-c4ccc(CN5CCN(c6cnccn6)CC5)cc4)c3)[nH]c2c1,31%,19%,-4,96% (active),inactive,inactive,inactive,inactive
COc1ccc2nccc(NN=Cc3ccccc3F)c2c1,98% (active),23%,-2,103% (active),inactive,inactive,inactive,inactive
CC(=O)Nc1ccc(C(=O)Nc2cccc(-c3cccc(-c4nc5c(C)cccc5[nH]4)c3)c2)cn1,100% (active),16%,-2,101% (active),inactive,inactive,inactive,inactive
Cc1cccc2[nH]c(-c3ccc(-c4ccc(NC(=O)Nc5cccc(C#N)c5)cc4)s3)nc12,100% (active),33%,-6,101% (active),inactive,inactive,inactive,inactive
COc1ccc(-c2cccc(CNC3CCN(CC4Cn5c(=O)ccc6ccc(F)c4c65)CC3)c2)cc1 (stereo not given),74% (active),22%,0,101% (active),inactive,inactive,inactive,inactive
Cc1cccc2c3c([nH]c12)C1(CCN(Cc2ccccc2)CC1)NC(C(=O)NCc1ccccc1)C3 (stereo not given),8%,-4%,-2,81% (active),inactive,inactive,inactive,inactive
Cc1noc(C)c1-c1ccc2c(Nc3ccc([N+](=O)[O-])cc3)c(C(N)=O)cnc2c1,98% (active),4%,4,100% (active),inactive,inactive,inactive,inactive
CN(Cc1ccc(-c2ccc(C(F)(F)F)cc2)cc1)C(=O)Cn1c(CCc2cccc(F)c2F)cc(=O)c2ccc(OCCCN3CCCCC3)cc21,90% (active),79% (active),5,103% (active),inactive,inactive,inactive,inactive
COc1ccc(-c2ccc(NC(=O)c3ccc(Cl)cc3)cc2)cc1CN(C)CCN(C)C,61% (active),37%,-2,97% (active),inactive,inactive,inactive,inactive
Cc1ccc(C)c(NC(=O)Nc2ccc(C)c(-c3ccc(C(=O)Nc4ccncc4)cc3)c2)c1,59% (active),46%,-3,98% (active),inactive,inactive,inactive,inactive
CC(=O)CSC(C=Cc1ccc(N(C)C)cc1)=Nc1ccccc1,42%,38%,-4,81% (active),inactive,inactive,inactive,inactive
O=C(/C=C/c1ccc(Cl)c(Cl)c1)NCCCCCN1CCC(NC(=O)c2ccc(F)cc2)CC1,13%,14%,-1,102% (active),inactive,inactive,inactive,inactive
COc1ccc(NC(=O)NC2CCN(c3ccnc4cc(Cl)ccc34)C2)cc1 (stereo not given),69% (active),10%,-2,101% (active),inactive,inactive,inactive,inactive
